# The list is not random: actives were taken first. Their share in the collection is about 1.1%.
# VDR inh – inhibitors of human vitamin D receptor. VDR-SRC2-3 peptide fluorescence polarization, 2 h. hit rate 0.93% among 400,000. Potency, µM, for inactives: max response, negative = inhibition, usual class: inhibitors; also: potency is read from the fitted curve at half-maximal effect; % is scaled to controls: 0 for no effect and ±100 for the full control effect
# Target sequence (P11473 whole entry, looked up): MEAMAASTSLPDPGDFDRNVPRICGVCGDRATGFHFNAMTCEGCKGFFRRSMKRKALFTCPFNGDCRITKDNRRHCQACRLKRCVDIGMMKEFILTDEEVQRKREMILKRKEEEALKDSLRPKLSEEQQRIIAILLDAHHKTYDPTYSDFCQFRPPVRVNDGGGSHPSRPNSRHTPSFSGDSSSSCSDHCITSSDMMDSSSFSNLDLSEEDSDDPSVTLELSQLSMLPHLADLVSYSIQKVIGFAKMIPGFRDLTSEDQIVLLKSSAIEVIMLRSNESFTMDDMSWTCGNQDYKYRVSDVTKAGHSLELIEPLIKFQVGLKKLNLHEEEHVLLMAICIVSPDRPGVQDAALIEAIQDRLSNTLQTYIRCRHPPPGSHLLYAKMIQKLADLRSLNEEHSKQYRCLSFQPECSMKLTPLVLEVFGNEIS
#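 After 23 nl compound addition and a short centrifugation, plates sat for 2 hours at ambient temperature; polarization of fluorescence then indicated loss of VDR binding to peptide SRC2-3.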
# Tb PFK inh – blocks T. brucei phosphofructokinase | O15648 | T. brucei PFK, ADP-Glo luminescence | Potency, µM (highest dose often 57.5 µM), without a hit: at the top dose activity, negative = inhibition, usual class: inhibitors | hit rate 0.17% among 330,000 | AID 485367;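 also: potency is read from the fitted curve at half-maximal effect; 0% = uninhibited 1x PFK enzyme wells and -100% = no-enzyme wells; nearly all actives have a fitted effect of over 60% in size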
#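 PFK 1.25 nM, F6P 0.5 mM, ATP 0.1 mM, 0.1 M TEA pH 8.0, 5 mM MgCl2, 0.01% Tween20, 0.1% BSA; 45 min RT. ADP-Glo readout. qHTS titration up to 57 uM; curves fitted, compounds curve-classed.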
# Pin1 inh – human Pin1 inhibition; Potency, µM (top dose mostly 115 µM), for inactives: at the highest dose activity, negative = inhibition, hits mostly inhibitors; Q13526; hit rate 0.009% among 390,000; Pin1 FP peptide displacement, HiFluor488, 10 min; AID 504891; active = well fitted inhibition curve with a large enough effect in the polarisation, with a control signal flat, not every such curve was filed as active; inconclusive = small, poorly fitted or top-dose-only effect, or effect the other way, or a change in a side signal; inactive = no such curve, though single readings can be large or run the other way; the % refers to the polarisation; also: potency is read from the fitted curve at half-maximal effect; % is scaled to controls: 0 for no effect and ±100 for the full control effect
# Target sequence (Q13526 whole entry, looked up): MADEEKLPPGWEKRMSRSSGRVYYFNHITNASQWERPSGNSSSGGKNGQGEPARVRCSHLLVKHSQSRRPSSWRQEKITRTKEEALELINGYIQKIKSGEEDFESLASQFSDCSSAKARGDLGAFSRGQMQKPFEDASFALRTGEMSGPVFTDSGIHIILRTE
# PGK inhibitor – T. brucei PGK inhibition; P07378; PGK/GAPDH coupled, Kinase-Glo luminescence, 60 min; Potency, µM (top dose mostly 57.5 µM), for inactives: at the highest dose activity change, negative = inhibition, actives largely listed as inhibitors; hit rate 0.043% among 380,000; AID 602233; also: potency is read from the fitted curve at half-maximal effect; % is scaled to controls: 0 for no effect and ±100 for the full control effect; nearly all actives have a fitted effect of over 60% in size
#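 Recombinant glycosomal PGK reaction used 1,3-bisphosphoglycerate generated in-well by GAPDH (100nM final) in 100mM TEA pH 7.6, 5mM MgCl2, 0.01% Tween-20. After 60 minutes at room temperature, ATP was read by Kinase-Glo Plus luminescence end-point.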
# GLS inh – blocks human kidney-isoform glutaminase activity | GLS enzymatic activity, qHTS titration | AID 624170 | hit rate 0.21% among 410,000 | Potency, µM (top dose mostly 45.5 µM), without a hit: top-dose activity change, negative = inhibition, actives largely listed as inhibitors; also: potency is read from the fitted curve at half-maximal effect; % is scaled to controls: 0 for no effect and ±100 for the full control effect
#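 hKGA in 45 mM KH2PO4 pH 8.2, 0.02% Tween-20 with pin-transferred compounds; 1 mM L-glutamine (stock) plus glutamate oxidase/HRP/Amplex Red coupling added. Fluorescence read initially and after 30 min at RT.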
# USP1-UAF1 confirm – validation of human USP1/UAF1 inhibitors | shares compounds with VDR inh | Ub-Rhodamine cleavage, fluorescence kinetic read | Potency, µM (top dose mostly 114 µM), without a hit: top-dose activity change, negative = inhibition, hits mostly inhibitors | hit rate 50% among 50
# VDR inh confirm – confirmation of human vitamin D receptor inhibitors. shares compounds with VDR inh. VDR-coactivator inhibition assay, qHTS confirmation. Potency, µM, hits mostly inhibitors. hit rate 89% among 840. AID 602199; also: potency is read from the fitted curve at half-maximal effect
# VDR FP fluor – confirmation of human VDR-coactivator binding inhibitors, fluorescein label. shares compounds with VDR inh. VDR-coactivator binding, fluorescein fluorescence polarization. Potency, µM (top dose mostly 57.1 µM), without a hit: at the highest dose activity change, negative = inhibition, most hits filed as inhibitors. hit rate 48% among 840; also: potency is read from the fitted curve at half-maximal effect
# VDR bla reporter – VDR (human) inhibition, cell-based beta-lactamase validation; VDR beta-lactamase reporter cells, FRET ratio; cells co-treated with VDR agonist LG190178; hit rate 23% among 840; Potency, µM (top dose mostly 46.1 µM), for inactives: at the top dose activity change, negative = inhibition, usual class: inhibitors; shares compounds with VDR inh; AID 602202; also: potency is read from the fitted curve at half-maximal effect; % is scaled to controls: 0 for no effect and ±100 for the full control effect
# VDR cytotox – counter-screen for vitamin D receptor inhibitors: cytotoxicity; shares compounds with VDR inh; cytotoxicity counter-screen, cell viability, qHTS; Potency, µM (doses to about 48.3 µM), inactives show at the highest dose activity change, negative = cytotoxicity, actives largely listed as cytotoxic; hit rate 18% among 840; AID 602204;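 also: potency is read from the fitted curve at half-maximal effect; plate controls were DMSO for no effect and high-concentration cycloheximide for full effect; nearly all actives have a fitted effect of over 75% in size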
# Starred values were filed as active, the others as inactive; i = inactive; ? = inconclusive; . = no result given. Unless noted, calls follow the shape of the dose curve; as a rule, active = well fitted curve in the direction sought with a large enough effect; inconclusive = small, poorly fitted or top-dose-only effect, or another doubt; inactive = no such curve, though single readings can be large; an effect the other way counts as inactive or inconclusive.
SMILES,VDR inh,Tb PFK inh,Pin1 inh,PGK inhibitor,GLS inh,VDR inh confirm,VDR FP fluor,VDR bla reporter,VDR cytotox,others
Cc1ccc(S(=O)(=O)Nc2nsc(N)n2)cc1,7.08µM*,-1.5%,-10.5%,-1.3%,-6.5%,5.32*,?,27.0%,-9.9%,
CCOC(=O)C1=CCN(S(=O)(=O)c2cccc(Cl)c2)C1c1ccc(F)cc1 (stereo unspecified),.,.,.,.,-0.2%,.,.,.,.,
COc1ccc(CC(=O)Nc2ccc(-c3nc4ccccc4s3)c(C)c2)cc1OC,8.8%,.,16.5%,3.5%,6.8%,.,.,.,.,
N#C/C(=C\c1ccc(N2CCOCC2)o1)c1ccccc1,-93.0%,?,?,-7.8%,21.8%,.,.,.,.,
CCS(=O)(=O)c1ncc(Cl)c(C(=O)Nc2ccc(S(=O)(=O)N3CCC(C)CC3)cc2)n1,14.1µM*,-16.0%,45.5%,-6.8%,-5.4%,5.32*,3.55µM*,8.2µM*,3.66µM*,
COC(=O)C1(C(=O)OC)CC(CO)C(=O)[C@H]1c1ccccc1 (stereo partly specified),2.7%,.,.,.,.,.,.,.,.,
O=C(/C=C/c1cccc([N+](=O)[O-])c1)c1cccs1,?,-1.6%,-9.7%,-1.3%,4.7%,5.62*,7.94µM*,-3.3%,?,
CCOc1ccc(S(=O)(=O)Nc2cc(S(=O)(=O)N3CCOCC3)ccc2OC)cc1,-8.9%,-0.8%,5.6%,1.6%,-0.4%,.,.,.,.,
S=C1SCN(Cc2ccccn2)CN1Cc1ccco1,?,?,-1.6%,-4.5%,4.8%,.,.,.,.,
CCOC(=O)CNCCC(=O)c1ccc(Br)cc1,50.1µM*,0.5%,18.9%,-6.7%,4.7%,21.2*,22.4µM*,?,?,
CCOc1cc(/C=C2\COc3ccccc3C2=O)cc(Br)c1OCC(=O)N(C)C,20µM*,4.8%,9.7%,-2.8%,0.0%,5.97*,?,?,18.4µM*,
O=C(COc1ccc(Cl)cc1)Nc1sc2c(c1C(=O)Nc1cccc(Cl)c1)CCCC2,?,.,0.6%,i,-18.4%,7.94*,7.94µM*,-6.9%,-4.4%,
Oc1ccc(N=C/C=C/c2cccc(Br)c2)cc1-c1nc2ccccc2s1,?,-0.4%,-5.4%,-6.4%,14.1µM*,8.91*,22.4µM*,18.4µM*,?,
COc1cc(-c2noc(-c3ccc(N4CCN(C)CC4)c([N+](=O)[O-])c3)n2)cc(OC)c1OC,4.8%,.,30.9%,i,0.9%,.,.,.,.,
Cc1nc(SCC(=O)Nc2ccccc2C)cc(-c2ccccc2)n1,-9.1%,.,0.4%,-1.1%,0.8%,.,.,.,.,
CCS(=O)(=O)c1ncc(Cl)c(C(=O)Nc2ccccc2OC)n1,?,0.5%,-1.3%,-5.2%,-1.8%,.,.,.,.,
CC(C)(C)c1cc(-c2csc(Nc3ccccc3)[n+]2Cc2ccc(C(=O)O)cc2)cc(C(C)(C)C)c1O,79.4µM*,2.2%,.,-16.7%,-15.4%,.,.,.,.,
C[C@H]1NCc2cc(-c3ccc4c(=O)c(C(=O)O)cn(C5CC5)c4c3OC(F)F)ccc21,.,.,.,.,12.6µM*,.,.,.,.,
Cc1cc2oc(C(=O)N(Cc3ccc(N(C)C)cc3)CC3CCCO3)c(C)c2cc1Cl (stereo unspecified),8.7%,.,6.6%,i,5.8%,.,.,.,.,
CCOC(=O)N1C(=O)[C@](CC)(c2ccccc2)N1C(=O)OCC,79.4µM*,-0.6%,-1.3%,7.5%,30.6%,?,?,21.1%,-5.1%,
CCOc1ncccc1C(=O)Nc1ccc2c(c1)OCCCO2,13.1%,0.1%,0.7%,-7.0%,7.4%,.,.,.,.,
O=C(c1ccco1)N1CCN(C(=O)c2cc(-c3ccncc3)nc3ccc(Br)cc23)CC1,5.6%,.,?,-7.4%,-4.3%,.,.,.,.,
Cc1ccc(C(=O)NNC(=S)NC(=O)COc2ccccc2)cc1,-7.2%,-5.7%,-6.9%,-4.4%,9.9%,.,.,.,.,
CN1CCC(N(Cc2cccs2)c2ccccc2)CC1,.,.,.,.,13.0%,.,.,.,.,
COc1ccc(/C=C/C(=O)c2ccccn2)cc1,39.8µM*,-21.8%,-8.8%,-3.5%,-9.6%,33.6*,?,33.8%,-14.4%,
SMILES,VDR inh,Tb PFK inh,Pin1 inh,PGK inhibitor,GLS inh,VDR inh confirm,VDR FP fluor,VDR bla reporter,VDR cytotox,others
COc1ccccc1-c1cc(Nc2ccc(F)cc2)ncn1,-3.3%,.,.,.,.,.,.,.,.,
O=C1Nc2ccc(Br)cc2C1=Nc1cccnc1,25.1µM*,-8.0%,-3.7%,-5.6%,-9.0%,9.47*,-18.9%,16.9%,?,
O=C(O)c1cc(C(=O)O)cc(-c2ccc(/C=c3/sc4nc5ccccc5n4c3=O)o2)c1,8.1%,18.4%,32.5%,?,0.0%,.,.,.,.,
COc1ccc(Cl)cc1NC(=O)c1c(NCc2sccc2C)sc2c1CCCC2,17.8µM*,.,6.5%,0.6%,5.1%,3.55*,3.16µM*,1.5%,11.7%,
CCCC(=O)NC1=C(Cl)C(=O)c2ccccc2C1=O,7.94µM*,.,-8.2%,-16.0%,?,.,.,.,.,
CCCCOC(=O)NS(=O)(=O)c1sc(CC(C)C)cc1-c1ccc(Cn2c(CC)nc3c(C)cc(C)nc32)cc1,-2.8%,2.8%,.,.,.,.,.,.,.,USP1-UAF1 confirm=?
CC(=O)Oc1cc(C(=O)OCC(=O)N2CCc3ccccc3C2)cc(OC(C)=O)c1OC(C)=O,?,25.7%,-17.6%,?,6.31µM*,.,.,.,.,
O=C(Oc1ccccc1C(=O)Nc1ccccc1)c1ccc(Br)c([N+](=O)[O-])c1,50.1µM*,-2.6%,50.3%,i,-0.3%,.,.,.,.,
Cc1ccc(C(=O)/C=C/c2cc(Br)cc(Br)c2O)o1,8.91µM*,0.0%,18.9%,-1.4%,3.0%,3.77*,?,?,-17.1%,

# Compound activity as filed in PubChem.
